Reference: the supplement of paper PMC12494721
Where a name gives a salt, the structure may show the parent alone.

These compounds were tested on Ruminococcus gnavus DSM 108212 (assay: fold change of Tryptamine concentration vs plate DMSO controls (fold change (ratio)); higher = more amine produced, active = hit call of the paper (significant change in both replicates, either direction)). Settings: incubation time: 27 h, anaerobic, 37 °C.
Procedure, shortened: (§1)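 Amine values are fold changes relative to DMSO-only wells on the same plate. They derive from 27 h, 37 °C anaerobic mGAM cultures of four gut bacterial strains in 80 µL wells, dosed at 20 µM final, or 50 µM final for sweeteners. Extraction of the whole culture, LC–triple-quadrupole MS in dynamic MRM mode, external calibration curves and within-batch drift correction were used, with 2 biological replicates averaged.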

Compound	fold change of Tryptamine concentration
N#Cc1cc(NC(=O)C(=O)O)c(Cl)c(NC(=O)C(=O)O)c1 [Lodoxamide] (20 µM)	0.986 (inactive)
O=P(O)(O)C(Cl)(Cl)P(=O)(O)O [Clodronate disodium] (20 µM)	0.999 (inactive)
CC(=O)N[C@@H](CCC(N)=O)C(=O)O [Acetyl-L-glutamine] (20 µM)	1.02 (inactive)
CC(=O)N(CC(O)CO)c1c(I)c(C(=O)NCC(O)CO)c(I)c(C(=O)NCC(O)CO)c1I (stereo unspecified) [Iohexol] (20 µM)	1.01 (inactive)
Cc1cc2nc3c(=O)[nH]c(=O)nc-3n(C[C@H](O)[C@H](O)[C@H](O)CO)c2cc1C [Riboflavine] (20 µM)	1.08 (inactive)
CC(=O)CC(c1ccc([N+](=O)[O-])cc1)c1c(O)c2ccccc2oc1=O (stereo unspecified) [Acenocoumarol] (20 µM)	1.01 (inactive)
O=C1CCc2ccc(OCCCCN3CCN(c4cccc(Cl)c4Cl)CC3)cc2N1 [Aripiprazole] (20 µM)	0.781 (active)
Nc1nc(/C(=C/CC(=O)O)C(=O)N[C@@H]2C(=O)N3C(C(=O)O)=CCS[C@H]23)cs1 [Ceftibuten] (20 µM)	1.04 (inactive)
C=C(CC)C(=O)c1ccc(OCC(=O)O)c(Cl)c1Cl [Ethacrynic acid] (20 µM)	0.941 (inactive)
C[C@H](N[C@@H](CCc1ccccc1)C(=O)O)C(=O)N1CCC[C@H]1C(=O)O [Enalaprilat dihydrate] (20 µM)	1.04 (inactive)
O=C1c2ccccc2S(=O)(=O)N1CCCCN1CCN(c2ncccn2)CC1 [Ipsapirone] (20 µM)	0.997 (inactive)
Cn1c(=O)c2c(ncn2CC2OCCO2)n(C)c1=O [Doxofylline] (20 µM)	1.06 (inactive)

Each compound was assayed on Escherichia coli IAI1 (assay: fold change of Putrescine concentration vs plate DMSO controls (fold change (ratio)); higher = more amine produced, active = hit call of the paper (significant change in both replicates, either direction)). Settings: incubation time: 27 h, anaerobic, 37 °C.
Procedure, shortened: as §1

Compound	fold change of Putrescine concentration
CC(=O)S[C@@H]1CC2=CC(=O)CC[C@]2(C)[C@H]2CC[C@@]3(C)[C@@H](CC[C@@]34CCC(=O)O4)[C@H]12 [Spironolactone] (20 µM)	1.02 (inactive)
COC(=O)C1=C(C)NC(C)=C(C(=O)OCCN2CCN(C(c3ccccc3)c3ccccc3)CC2)C1c1cccc([N+](=O)[O-])c1 (stereo unspecified) [Manidipine Dihydrochloride] (20 µM)	0.983 (inactive)
CC(=O)NS(=O)(=O)c1ccc(NC(=O)c2ccccc2C(=O)O)cc1 [Phthalylsulfacetamide] (20 µM)	1.03 (inactive)
CN(C/C=C/C#CC(C)(C)C)Cc1cccc2ccccc12 [Terbinafine] (20 µM)	1.21 (inactive)
Nc1nc2[nH]cnc2c(=S)[nH]1 [Tioguanine] (20 µM)	0.623 (active)
CC(=O)OCC(=O)[C@@]12N=C(C)O[C@@H]1C[C@H]1[C@@H]3CCC4=CC(=O)C=C[C@]4(C)[C@H]3[C@@H](O)C[C@@]12C [Deflazacort] (20 µM)	1.03 (inactive)
CCCCOCCOCCOCc1cc2c(cc1CCC)OCO2 [Piperonyl butoxide] (20 µM)	0.998 (inactive)
O=C(Cn1ccnc1[N+](=O)[O-])NCCO [Etanidazole] (20 µM)	0.91 (inactive)
CCN(CC)CCNC(=O)c1cc(Cl)c(N)cc1OC [Metoclopramide monohydrochloride] (20 µM)	0.875 (inactive)
CCN(CC)CCNC(C(=O)OCCC(C)C)c1ccccc1 (stereo unspecified) [Camylofine chlorhydrate] (20 µM)	0.998 (inactive)
Cc1cc(C)nc(NS(=O)(=O)c2ccc(N)cc2)n1 [Sulfamethazine sodium salt] (20 µM)	0.93 (inactive)
C/C(O)=C(\C#N)C(=O)Nc1ccc(C(F)(F)F)cc1 [Teriflunomide] (20 µM)	1.07 (inactive)
NC[C@@H]1O[C@@H](O[C@H]2[C@H](O)[C@@H](O[C@H]3O[C@H](CO)[C@@H](O)[C@H](N)[C@H]3O)[C@H](N)C[C@@H]2N)[C@@H](O)[C@H](O)[C@H]1O [Kanamycin A sulfate] (20 µM)	1.02 (inactive)
CN[C@@H]1[C@H](O)[C@H](NC)[C@H]2O[C@@]3(O)C(=O)C[C@@H](C)O[C@H]3O[C@@H]2[C@H]1O [Spectinomycin dihydrochloride] (20 µM)	0.796 (inactive)
CCOC(=O)c1ccc(C#Cc2ccc3c(c2)C(C)(C)CCS3)nc1 [Tazarotene] (20 µM)	0.958 (inactive)
CCCOc1ccc2[nH]c(NC(=O)OC)nc2c1 [Oxibendazol] (20 µM)	1 (inactive)
CCN(CCCc1ccccc1)CCCc1ccccc1 [Alverine citrate salt] (20 µM)	0.895 (inactive)
CO[C@@H]1[C@@H](OC(N)=O)[C@@H](O)[C@H](Oc2ccc3c(O)c(NC(=O)c4ccc(O)c(CC=C(C)C)c4)c(=O)oc3c2C)OC1(C)C [Novobiocin sodium salt] (20 µM)	1.18 (inactive)
CCOC(N)=O [Urethane] (20 µM)	1.02 (inactive)
CCN1CCN(C(=O)N[C@@H](C(=O)N[C@@H]2C(=O)N3[C@@H]2SC(C)(C)[C@@H]3C(=O)O)c2ccccc2)C(=O)C1=O [Piperacillin sodium salt] (20 µM)	1.17 (inactive)

Compound	fold change of Putrescine concentration
CC1CCc2cc(F)cc3c(=O)c(C(=O)O)cn1c23 (stereo unspecified) [Flumequine] (20 µM)	0.679 (active)
CO/N=C1\CN(c2nc3c(cc2F)c(=O)c(C(=O)O)cn3C2CC2)CC1CN (stereo unspecified) [Gemifloxacin mesylate] (20 µM)	0.735 (inactive)
C=CCOc1ccc(CC(=O)O)cc1Cl [Alclofenac] (20 µM)	1.02 (inactive)
C[C@]12CC[C@H]3[C@@H](CCC4=CC(=O)CC[C@@]43C)[C@@H]1CC[C@@H]2C(=O)CO [Deoxycorticosterone] (20 µM)	1.25 (inactive)
CCCC(CCC)C(=O)O[C@H]1C[C@H]2CC[C@@H](C1)[N+]2(C)C [Anisotropine Methylbromide] (20 µM)	1.03 (inactive)
Cc1cn(-c2cc(NC(=O)c3ccc(C)c(Nc4nccc(-c5cccnc5)n4)c3)cc(C(F)(F)F)c2)cn1 [Nilotinib] (20 µM)	1 (inactive)
OCCN1CCN(CC/C=C2/c3ccccc3Sc3ccc(C(F)(F)F)cc32)CC1 [Flupentixol dihydrochloride cis-(Z)] (20 µM)	1.02 (inactive)
N#Cc1cc(NC(=O)C(=O)O)c(Cl)c(NC(=O)C(=O)O)c1 [Lodoxamide] (20 µM)	1.17 (inactive)
O=P(O)(O)C(Cl)(Cl)P(=O)(O)O [Clodronate disodium] (20 µM)	1.02 (inactive)
CC(=O)N[C@@H](CCC(N)=O)C(=O)O [Acetyl-L-glutamine] (20 µM)	0.98 (inactive)
CC(=O)N(CC(O)CO)c1c(I)c(C(=O)NCC(O)CO)c(I)c(C(=O)NCC(O)CO)c1I (stereo unspecified) [Iohexol] (20 µM)	1.02 (inactive)
Cc1cc2nc3c(=O)[nH]c(=O)nc-3n(C[C@H](O)[C@H](O)[C@H](O)CO)c2cc1C [Riboflavine] (20 µM)	0.989 (inactive)
CC(=O)CC(c1ccc([N+](=O)[O-])cc1)c1c(O)c2ccccc2oc1=O (stereo unspecified) [Acenocoumarol] (20 µM)	1.05 (inactive)
O=C1CCc2ccc(OCCCCN3CCN(c4cccc(Cl)c4Cl)CC3)cc2N1 [Aripiprazole] (20 µM)	1.03 (inactive)
Nc1nc(/C(=C/CC(=O)O)C(=O)N[C@@H]2C(=O)N3C(C(=O)O)=CCS[C@H]23)cs1 [Ceftibuten] (20 µM)	0.79 (inactive)
C=C(CC)C(=O)c1ccc(OCC(=O)O)c(Cl)c1Cl [Ethacrynic acid] (20 µM)	0.972 (inactive)
C[C@H](N[C@@H](CCc1ccccc1)C(=O)O)C(=O)N1CCC[C@H]1C(=O)O [Enalaprilat dihydrate] (20 µM)	1 (inactive)
O=C1c2ccccc2S(=O)(=O)N1CCCCN1CCN(c2ncccn2)CC1 [Ipsapirone] (20 µM)	0.992 (inactive)
Cn1c(=O)c2c(ncn2CC2OCCO2)n(C)c1=O [Doxofylline] (20 µM)	0.999 (inactive)
